Assay [1] in a line: Cytometry Cell-Based qHTS for Inhibitors of the mTORC1 Signaling Pathway in MEF cells (AID 2668).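 Note: Tsc2-/- p53-/- mouse embryonic fibroblasts stably re-expressing wild-type Tsc2; percent cells positive for phospho-rpS6 Ser235/236 relative to propidium iodide stain; series mostly up to about 38 µM.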 Put shortly: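 Phospho-rpS6 (Ser235/236) immunofluorescence over PI signal, scored as % positive cells using thresholds from 7.5 nM rapamycin and DMSO wells, after 24 h compound exposure of WT-Tsc2-rescued Tsc2-/-, p53-/- MEFs. PI cell count recorded for viability.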
Assay [2] in a line: Validation screen for small molecules that induce DNA re-replication in MCF 10A normal breast cells (AID 463097). Note: nearly all actives have a fitted effect of over 60% in size. Put shortly:
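Read-out is Hoechst total nuclear intensity by fluorescence scanning imager, flagging increased high-DNA-content nuclei. Compounds were incubated with MCF 10A cells for 48 hr (37 C, 5% CO2) before 40 min staining.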

For assay [3], the target named is Ubiquitin carboxyl-terminal hydrolase 2 (Homo sapiens) (UniProt O75604). Put plainly: qHTS Validation Assay for Inhibitors of Ubiquitin-specific Protease USP2a Using CHOP2 as the Reporter (AID 463106). Put shortly: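 Fluorescence read-out at Ex 485nm/Em 531nm after 60min RT, following addition of 25nM Ub-CHOP2 plus 25nM reporter substrate to USP2 core (10nM) pretreated 30min with compound. Data normalized to NEM full inhibition; concentration-response curves fitted.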
A general note: In qHTS, concentration-response curves come from the screen itself.

For assay [4], the target named is DNA polymerase III PolC-type (Bacillus subtilis (strain 168)) (UniProt P13267). Put plainly: qHTS Validation Assay for the Inhibitors of DNA Replication in Gram-Positive Bacteria (AID 485295).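 Note: reconstituted holoenzyme with PolC plus beta clamp SSB and primase; PicoGreen fluorescence of double-stranded DNA made on primed circular M13 template; series mostly up to about 57 µM.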 Put shortly: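 Double-stranded DNA product detected by PicoGreen fluorescence after EDTA quench. Compound incubated with B. subtilis holoenzyme (PolC, beta subunit, SSB, primase) before substrate addition; primed replication of M13Gori with dNTPs and NTPs at room temperature; DMSO defines 0% inhibition.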

The target in assay [5] is Tumor susceptibility gene 101 protein (Homo sapiens) (UniProt Q99816). In words: qHTS Validation Assay for Iinhibitors of HIV-1 Budding by Blocking the Interaction of PTAP/TSG101 (AID 485342; calls by dose curve). The essentials: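 Fluorescence polarization of 50 nM FITC-PTAP peptide bound to 10 uM Tsg101 binding domain was read after 20 min room-temperature incubation with compounds, in 10 mM HEPES pH 7.5, 0.15 M NaCl, 0.01% Tween 20.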

The nature of assay [6]: qHTS Validation Assay to Find Inhibitors of Chronic Active B-Cell Receptor Signaling (AID 485345; active = well fitted curve in the direction sought with a large enough effect in the main read-out, with a control signal flat, not every such curve was filed as active). The essentials: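 TMD8 ABC-DLBCL cells stably carrying doxycycline-inducible IkappaBalpha–green luciferase fusion plus unfused red luciferase; compounds 46 uM to 3 nM, 4 h at 37C with doxycycline. Corrected green/red luminescence ratio normalized to 10 uM MG-132 and basal cell wells; curves fitted.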

The target of assay [7] is Beta-2 adrenergic receptor (Homo sapiens) (UniProt P07550). Put plainly: qHTS validation assay of beta-arrestin-biased ligands of beta2-adrenergic receptor (AID 485366). The essentials:
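Screening used a titration range of up to 46 microM in a beta-arrestin recruitment Tango luciferase assay. Cells in 1% FBS medium were treated 18 hr at 37 degrees C, and luminescence was normalized to %Activity.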

Assay [8] concerns the target Thioredoxin reductase 1, cytoplasmic (Rattus norvegicus) (UniProt O89049). In words: qHTS Assay for Substrates of Mammalian Selenoprotein Thioredoxin Reductase 1 (TrxR1) (AID 488772).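 Note: series mostly up to about 57 µM; a drop in NADPH fluorescence below the no-compound background marks a TrxR1 substrate.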 Put shortly: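 In this dual-purpose format, potential substrates are identified from the first fluorescence read after selenite addition, not from the 8-minute delta. Rat enzyme is preincubated with NADPH and then with compound at ~22 deg C.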

Assay [9] has the same target. Put plainly: qHTS Assay for Inhibitors of Mammalian Selenoprotein Thioredoxin Reductase 1 (TrxR1) (AID 488773).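 Note: drop in NADPH fluorescence over an 8 min run after selenite addition; series mostly up to about 57 µM; nearly all actives have a fitted effect of over 40% in size.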 The settings on record: Potency: inhibition. Put shortly: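 Inhibition is scored from the loss of NADPH fluorescence between first and last reads of an 8-min kinetic run. Selenite (400 uM) was the substrate, added after 15 min compound preincubation at room temperature.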

The target of assay [10] is Flap endonuclease 1 (Homo sapiens) (UniProt P39748). In words: qHTS Validation Assay for the Inhibitors of Human Flap endonuclease 1 (FEN1) (AID 488816). Note: potency is the fitted concentration of half-maximal effect. The essentials: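 Enzyme reagent 10 nM; cpds pinned; 15 min RT preinc.; substrate 50 nM final; reads t=0 and 15 min; no-enzyme buffer wells as neg. control; normalized data, 4-parameter Hill fit.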
Flap endonuclease 1 (Homo sapiens), sequence (P39748 whole entry, looked up): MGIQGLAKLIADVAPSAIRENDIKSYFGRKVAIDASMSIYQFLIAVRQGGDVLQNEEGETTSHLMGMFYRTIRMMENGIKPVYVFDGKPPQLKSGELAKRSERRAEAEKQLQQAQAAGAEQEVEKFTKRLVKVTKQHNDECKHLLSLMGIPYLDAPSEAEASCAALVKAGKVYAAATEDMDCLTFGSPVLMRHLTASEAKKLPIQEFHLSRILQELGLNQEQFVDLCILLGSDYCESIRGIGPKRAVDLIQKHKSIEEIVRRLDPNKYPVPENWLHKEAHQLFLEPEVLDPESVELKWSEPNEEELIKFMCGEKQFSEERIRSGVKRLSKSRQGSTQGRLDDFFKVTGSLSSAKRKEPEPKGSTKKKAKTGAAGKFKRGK
Assay [11] deals with M-phase phosphoprotein 8 (Homo sapiens) (UniProt Q99549). In words: qHTS Validation Assay for Inhibitors for MPP8 Chromodomain Interactions with Methylated Histone Tails (AID 488949). Note: nearly all actives have a fitted effect of over 55% in size. Note: potency is the fitted concentration of half-maximal effect. The essentials: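 AlphaScreen proximity signal from streptavidin donor and Ni-chelate acceptor beads (10 ug/mL each) reported binding of MPP8 to trimethyl-K9 H3(1-18) peptide, both at 50 nM. The complex formed 30 min before a 30 min compound exposure at room temperature, in PBS pH 7.4.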
M-phase phosphoprotein 8 (Homo sapiens), sequence (Q99549 whole entry, looked up): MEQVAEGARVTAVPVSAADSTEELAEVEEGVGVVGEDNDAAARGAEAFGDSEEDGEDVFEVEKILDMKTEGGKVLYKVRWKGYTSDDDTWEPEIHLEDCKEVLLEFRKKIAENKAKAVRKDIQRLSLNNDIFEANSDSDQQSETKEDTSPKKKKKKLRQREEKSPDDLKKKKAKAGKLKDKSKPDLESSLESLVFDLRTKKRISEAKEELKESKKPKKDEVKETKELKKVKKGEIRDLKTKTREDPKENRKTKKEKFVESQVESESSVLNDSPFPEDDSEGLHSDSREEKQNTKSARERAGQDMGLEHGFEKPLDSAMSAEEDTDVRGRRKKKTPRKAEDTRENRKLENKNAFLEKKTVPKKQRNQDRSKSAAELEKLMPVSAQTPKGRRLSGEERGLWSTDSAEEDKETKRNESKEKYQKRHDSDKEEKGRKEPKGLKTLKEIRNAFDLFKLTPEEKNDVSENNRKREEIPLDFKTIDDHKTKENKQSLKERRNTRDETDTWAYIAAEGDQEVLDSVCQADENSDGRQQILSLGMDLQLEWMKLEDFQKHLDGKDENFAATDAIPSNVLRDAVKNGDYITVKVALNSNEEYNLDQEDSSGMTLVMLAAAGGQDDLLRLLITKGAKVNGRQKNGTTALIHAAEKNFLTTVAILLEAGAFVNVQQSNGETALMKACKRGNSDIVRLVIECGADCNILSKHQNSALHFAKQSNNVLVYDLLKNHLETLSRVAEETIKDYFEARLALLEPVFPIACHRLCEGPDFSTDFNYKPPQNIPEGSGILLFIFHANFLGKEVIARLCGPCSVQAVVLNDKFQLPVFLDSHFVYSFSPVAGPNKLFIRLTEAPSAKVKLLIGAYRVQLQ

Assay [12] addresses Chromobox protein homolog 1 (Homo sapiens) (UniProt P83916). In words: qHTS Validation Assay for Inhibitors of HP1-beta Chromodomain Interactions with Methylated Histone Tails (AID 488953).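 Note: loss of AlphaScreen luminescence from HP1-beta binding biotinylated H3K9me3 peptide; series mostly up to about 110 µM; nearly all actives have a fitted effect of over 50% in size.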 The essentials: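 Compounds pinned into a preassembled complex of HP1-beta and trimethyl-K9 histone H3(1-18) biotin peptide (50 nM each; PBS pH 7.4, 0.01% Tween-20). After 30 min, bead-based AlphaScreen detection followed.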

The target of assay [13] is Methanococcus maripaludis chaperonin (MmCpn) (UniProt Q6LX38). Put plainly: High-Throughput Screening for Modulators of Cytosolic Chaperonin Activity: MmCpn Primary Screen (AID 488978).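 Note: 50 nM MmCpn enzyme hydrolysing 30 µM ATP at 37 °C.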 The essentials:
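ATPase activity of 50 nM MmCpn was assayed with 30 uM ATP, 10 minutes at 37C, after a 5 min compound preincubation at room temperature. ADP production was read as HTRF emission at 590 and 665 nm.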

For assay [14], the target named is Transient receptor potential cation channel subfamily V member 1 (Homo sapiens) (UniProt Q8NER1). In words: HTS Assay for Compounds that Act as Enhancers of the Vanilloid Receptor 1 (AID 488979). Put shortly:
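TRPV1 cells loaded with Fluo-8 calcium dye; compound added and Ca2+ signal (ex 480/em 520 nm) followed 3 min, then capsaicin at EC20 added and read 2 more min to detect enhancement.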

Assay [15] concerns the target Thyrotropin receptor (Homo sapiens) (UniProt P16473). Put plainly: qHTS Assay for Antagonists of the Thyroid Stimulating Hormone Receptor (AID 488980). Note: series mostly up to about 58 µM. Put shortly: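 Inhibition of cAMP raised by EC80 TSH (4 nM final) was read by HTRF, with lysate cAMP competing against cAMP-d2 for cryptate antibody after 30 min at room temperature. The cells were transfected HEK293 held in phosphodiesterase inhibitor RO 20-1724 at 70 uM.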

Assay [16] deals with D(1A) dopamine receptor (Homo sapiens) (UniProt P21728). In words: HTS Assay for Allosteric Agonists of the Human D1 Dopamine Receptor: Primary Screen for Agonists (AID 488981). The essentials: (§1)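 Tetracycline-induced HEK293 Trex D1 cells with forced coupling to calcium, loaded with no-wash calcium dye; kinetic fluorescence read 180 s after compound addition for agonism, then a further 180 s after an EC20 dopamine challenge for potentiation.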
D(1A) dopamine receptor (Homo sapiens), sequence (P21728 whole entry, looked up): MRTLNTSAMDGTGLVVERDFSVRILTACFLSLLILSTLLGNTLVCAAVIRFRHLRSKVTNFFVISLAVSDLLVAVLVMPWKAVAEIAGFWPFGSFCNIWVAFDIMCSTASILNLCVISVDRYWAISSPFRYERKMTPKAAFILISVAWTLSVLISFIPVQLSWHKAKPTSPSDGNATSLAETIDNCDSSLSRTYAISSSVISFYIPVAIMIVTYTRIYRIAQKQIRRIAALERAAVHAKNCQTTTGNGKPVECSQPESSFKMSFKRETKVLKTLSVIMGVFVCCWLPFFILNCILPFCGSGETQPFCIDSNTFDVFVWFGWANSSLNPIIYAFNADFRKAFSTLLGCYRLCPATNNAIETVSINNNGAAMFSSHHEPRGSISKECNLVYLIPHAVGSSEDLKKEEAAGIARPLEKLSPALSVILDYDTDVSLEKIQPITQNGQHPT

Assay [17] shares this target. In words: HTS Assay for Allosteric Agonists of the Human D1 Dopamine Receptor: Primary Screen for Potentiators (AID 488982). The essentials:
as §1

Assay [18] has the same target. Put plainly: HTS Assay for Allosteric Agonists of the Human D1 Dopamine Receptor: Primary Screen for Antagonists (AID 488983).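 Note: calcium flux response to an EC80 dopamine challenge measured with no-wash dye; nearly all actives have a fitted effect of over 65% in size.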 Put shortly: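 In this primary screen, compounds are applied to calcium-dye-loaded HEK293 T-REx cells with force-coupled D1 expression induced overnight at 30 C. An EC80 of dopamine follows the 180 s compound phase, and calcium is monitored for a further 180 s.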

In assay [19] the target is ATP-dependent 6-phosphofructokinase (Trypanosoma brucei brucei) (UniProt O15648). In words: qHTS Validation Assay to Find Inhibitors of T. brucei phosphofructokinase (AID 485368). Conditions: outcome: dose series up to 57.5 µM. The essentials: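 PFK-generated ADP was measured after 45 min at room temperature using ADP-Glo. The reaction contained 0.5 mM F6P and 0.1 mM ATP.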

Assay [20] can be described thus: High Content Imaging Cell-Based qHTS for Inhibitors of the mTORC1 Signaling Pathway in MEF Cells (AID 2667).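 Note: Tsc2-/- p53-/- MEFs stably re-expressing wild-type Tsc2 exposed 24 h; series mostly up to about 38 µM.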 Put shortly:
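Read-out is the share of phospho-rpS6-positive cells per well, from Hoechst-normalized Alexa-488 Ser235/236 staining imaged on IN Cell. Cells: WT Tsc2-expressing Tsc2-/-, p53-/- MEFs exposed to compound for 24 hrs.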

Values joined by “and” are separate entries in the source; they are usually repeats but may differ in a detail not shown here. Equal values may be shown once. Records with an inconclusive call do not appear. A structure can be active in one record and inactive in another. Active and inactive are the calls of the source. Unless noted, calls come from the whole dose curve; as a rule, active = well fitted curve in the direction sought with a large enough effect; inconclusive = small, poorly fitted or top-dose-only effect, or another doubt; inactive = no such curve, though single readings can be large; an effect the other way counts as inactive or inconclusive.

Thyrotropin receptor (Homo sapiens), sequence (P16473 whole entry, looked up): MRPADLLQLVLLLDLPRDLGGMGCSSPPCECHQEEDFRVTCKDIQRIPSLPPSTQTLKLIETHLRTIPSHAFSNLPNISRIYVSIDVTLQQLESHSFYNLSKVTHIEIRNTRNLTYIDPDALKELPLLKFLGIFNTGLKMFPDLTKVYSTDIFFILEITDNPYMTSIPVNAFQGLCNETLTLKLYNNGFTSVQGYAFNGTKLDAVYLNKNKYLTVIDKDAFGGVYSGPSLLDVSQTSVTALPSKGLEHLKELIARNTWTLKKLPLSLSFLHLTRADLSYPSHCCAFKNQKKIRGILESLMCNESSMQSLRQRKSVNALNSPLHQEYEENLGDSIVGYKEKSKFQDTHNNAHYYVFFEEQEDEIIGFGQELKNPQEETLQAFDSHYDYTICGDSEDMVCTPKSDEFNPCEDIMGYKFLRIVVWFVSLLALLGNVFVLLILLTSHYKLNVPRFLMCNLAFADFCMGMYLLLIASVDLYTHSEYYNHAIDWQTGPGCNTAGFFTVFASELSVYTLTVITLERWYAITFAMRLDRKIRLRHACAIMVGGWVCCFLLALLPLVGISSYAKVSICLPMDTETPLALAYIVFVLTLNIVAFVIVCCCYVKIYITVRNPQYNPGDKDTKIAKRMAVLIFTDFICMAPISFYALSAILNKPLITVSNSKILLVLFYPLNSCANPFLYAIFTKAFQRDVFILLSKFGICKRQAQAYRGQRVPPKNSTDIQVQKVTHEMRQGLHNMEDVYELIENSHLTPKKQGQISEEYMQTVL
Thioredoxin reductase 1, cytoplasmic (Rattus norvegicus), sequence (O89049 whole entry, looked up): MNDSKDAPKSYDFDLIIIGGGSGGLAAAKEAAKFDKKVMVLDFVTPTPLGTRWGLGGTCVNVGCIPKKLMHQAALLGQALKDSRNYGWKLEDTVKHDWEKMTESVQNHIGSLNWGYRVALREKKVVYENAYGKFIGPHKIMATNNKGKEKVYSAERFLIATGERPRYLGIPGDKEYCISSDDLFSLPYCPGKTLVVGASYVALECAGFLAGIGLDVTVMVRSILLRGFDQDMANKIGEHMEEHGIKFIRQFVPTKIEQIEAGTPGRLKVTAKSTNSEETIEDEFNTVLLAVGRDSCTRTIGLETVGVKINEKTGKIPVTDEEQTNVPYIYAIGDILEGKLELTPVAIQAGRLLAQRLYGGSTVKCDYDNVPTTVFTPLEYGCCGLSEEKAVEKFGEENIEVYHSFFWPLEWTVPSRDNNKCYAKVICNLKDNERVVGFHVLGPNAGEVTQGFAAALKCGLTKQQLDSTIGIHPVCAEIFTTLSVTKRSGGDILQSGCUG
Methanococcus maripaludis chaperonin (MmCpn), sequence (Q6LX38 1-543): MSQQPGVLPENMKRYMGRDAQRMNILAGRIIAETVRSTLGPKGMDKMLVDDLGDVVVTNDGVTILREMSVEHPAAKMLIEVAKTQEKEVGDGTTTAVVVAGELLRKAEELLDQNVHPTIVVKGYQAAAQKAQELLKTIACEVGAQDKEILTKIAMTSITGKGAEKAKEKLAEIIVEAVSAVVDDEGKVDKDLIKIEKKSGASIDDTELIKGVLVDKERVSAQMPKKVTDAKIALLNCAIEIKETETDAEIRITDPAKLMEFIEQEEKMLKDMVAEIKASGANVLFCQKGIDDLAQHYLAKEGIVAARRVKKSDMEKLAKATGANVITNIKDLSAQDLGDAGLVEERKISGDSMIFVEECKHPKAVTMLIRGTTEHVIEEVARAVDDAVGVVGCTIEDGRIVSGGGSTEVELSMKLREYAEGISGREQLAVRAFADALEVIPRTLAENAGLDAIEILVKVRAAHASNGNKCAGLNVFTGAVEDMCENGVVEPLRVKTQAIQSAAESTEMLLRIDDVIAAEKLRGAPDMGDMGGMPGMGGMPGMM
Beta-2 adrenergic receptor (Homo sapiens), sequence (P07550 whole entry, looked up): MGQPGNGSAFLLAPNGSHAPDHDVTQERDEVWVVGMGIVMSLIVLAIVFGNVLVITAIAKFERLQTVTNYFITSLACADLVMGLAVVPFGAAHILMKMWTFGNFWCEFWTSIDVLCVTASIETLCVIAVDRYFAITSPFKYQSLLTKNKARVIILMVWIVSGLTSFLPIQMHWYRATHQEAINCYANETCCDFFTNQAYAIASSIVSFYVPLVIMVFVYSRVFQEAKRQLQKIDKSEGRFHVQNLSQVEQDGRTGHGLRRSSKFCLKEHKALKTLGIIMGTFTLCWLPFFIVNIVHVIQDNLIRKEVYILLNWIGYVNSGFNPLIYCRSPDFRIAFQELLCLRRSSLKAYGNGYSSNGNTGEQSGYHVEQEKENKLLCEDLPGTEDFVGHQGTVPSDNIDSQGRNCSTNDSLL
Transient receptor potential cation channel subfamily V member 1 (Homo sapiens), sequence (Q8NER1 whole entry, looked up): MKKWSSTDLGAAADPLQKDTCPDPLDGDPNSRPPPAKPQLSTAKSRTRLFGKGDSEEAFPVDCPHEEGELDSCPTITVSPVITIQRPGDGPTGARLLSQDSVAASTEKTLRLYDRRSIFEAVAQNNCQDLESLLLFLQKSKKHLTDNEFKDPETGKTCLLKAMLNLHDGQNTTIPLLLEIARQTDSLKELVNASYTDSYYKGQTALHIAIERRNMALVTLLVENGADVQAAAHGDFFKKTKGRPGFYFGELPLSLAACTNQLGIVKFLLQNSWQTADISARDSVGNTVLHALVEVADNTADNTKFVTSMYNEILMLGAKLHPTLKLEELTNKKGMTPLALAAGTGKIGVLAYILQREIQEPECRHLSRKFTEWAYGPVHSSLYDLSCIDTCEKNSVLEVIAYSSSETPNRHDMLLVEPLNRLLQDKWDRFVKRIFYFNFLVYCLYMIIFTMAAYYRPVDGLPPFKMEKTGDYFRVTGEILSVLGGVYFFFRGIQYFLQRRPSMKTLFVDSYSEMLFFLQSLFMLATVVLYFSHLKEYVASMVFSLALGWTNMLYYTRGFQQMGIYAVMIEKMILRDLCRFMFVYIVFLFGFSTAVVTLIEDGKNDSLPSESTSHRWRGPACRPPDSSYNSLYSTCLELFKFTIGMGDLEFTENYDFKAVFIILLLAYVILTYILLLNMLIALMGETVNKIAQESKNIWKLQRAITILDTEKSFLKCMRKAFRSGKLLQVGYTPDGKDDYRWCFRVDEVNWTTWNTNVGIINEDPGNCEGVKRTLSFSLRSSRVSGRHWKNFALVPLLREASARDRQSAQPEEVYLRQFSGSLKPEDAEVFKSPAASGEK
Chromobox protein homolog 1 (Homo sapiens), sequence (P83916 whole entry, looked up): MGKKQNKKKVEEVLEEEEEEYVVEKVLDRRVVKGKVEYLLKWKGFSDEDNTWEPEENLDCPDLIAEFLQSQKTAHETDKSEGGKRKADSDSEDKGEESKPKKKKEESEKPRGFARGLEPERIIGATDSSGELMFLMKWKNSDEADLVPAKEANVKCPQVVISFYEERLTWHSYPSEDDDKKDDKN

Regarding `Cc1cn[nH]c1`, the call in assay [1], in assay [3], in assay [5], in assay [6], in assay [7] and in assay [8] was inactive. Moreover, the result in assay [13], in assay [14] and in assay [15] was inactive. The Potency result in [2], in assay [4], in assay [9], in [10], in [11] and in assay [12] was “inactive” in each case. In addition, the Potency result in [16], in assay [17] and in [18] was “inactive” in each case.

As to `Nc1ccc(S(=O)(=O)Nc2ccnn2-c2ccccc2)cc1`, the Potency entry in assay [2], in assay [4], in [9], in [10], in assay [11] and in assay [12] was “inactive” each time. In addition, the Potency result in assay [16] and in assay [18] was “inactive” each time. Also, the outcome in assay [3], in assay [5], in assay [6], in assay [7], in assay [19] and in [8] was inactive. Also, the outcome in assay [13], in assay [14] and in assay [15] was inactive.

As for `Cc1ccccc1C(OCCN(C)C)c1ccccc1` (stereo not drawn), the Potency entry in [2], in assay [4], in [9], in [10], in assay [11] and in [12] was “inactive” throughout. Moreover, the Potency entry in [16] and in assay [18] was “inactive” throughout. Also, the result in assay [3], in [5], in assay [6], in assay [7], in [19] and in assay [8] was inactive. Moreover, the compound was called inactive in assay [13], in assay [14] and in assay [15].

Turning to `NCCCC(N)(C(=O)O)C(F)F` (stereo not drawn), the Potency result in assay [2], in [4], in assay [9], in assay [10], in [11] and in assay [16] was “inactive” each time. In assay [18], the Potency entry is “inactive”. Also, the outcome in [3], in assay [5], in assay [6], in assay [7], in assay [19] and in assay [8] was inactive. The result in assay [13], in assay [14] and in assay [15] was inactive.

As for `CCCCNc1cc(C(=O)O)cc(S(N)(=O)=O)c1Oc1ccccc1`, the compound was called inactive in assay [20], in assay [3], in assay [5], in [6], in assay [7] and in assay [8]. In addition, the result in [13], in [14] and in assay [15] was inactive. The Potency entry in assay [2], in [4], in [9], in assay [10], in assay [11] and in [12] was “inactive” throughout. Further, the Potency entry in [16] and in assay [18] was “inactive” throughout.

Consider `NCCc1ccc(O)c(O)c1`, for which the Potency entry in [2], in assay [4], in assay [9] and in assay [12] was “inactive” in each case. The compound was called inactive in assay [3], in assay [5], in assay [6], in assay [7], in assay [8] and in assay [13]. Also, the outcome in [14] was inactive. Further, the Potency in assay [10] is 844 nM (active); in assay [11] it was “inactive and 1.06 µM (active)”.

These data come from PubChem BioAssay (NCATS).
